The assay concerns MDA-MB-468 breast. Kind of assay: NCI-60 one-dose screen, 48 h (100 = growth as untreated, 0 = no growth, -100 = all killed). As to conditions: 10 µM unless noted.

Structures are written as SMILES. Several values for one entry are separate records, joined by “and”; a condition that tells them apart may be missing. Equal entries are not always repeated. This is part of a sample that, as a whole, favours compounds with a hit. Of some 83,000 tested, about 20% had one in any assay.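 Percent growth is the endpoint: 0 to 100 indicates growth inhibition (40 means 60% inhibition), 0 means no net growth, and negative values indicate cell death.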 Unmarked numbers belong to inactive results. Activity calls are given as the source filed them. How the source made its calls: active means growth percent below 10; inactive means the rest.

In the case of `OC(c1cc(C(F)(F)F)nc2c(C(F)(F)F)cccc12)C1CCCCN1` (stereo unspecified), the growth was -5.03% (active).

Consider `COc1ccc(NC(=O)CSc2nnc(-c3cc(-c4ccccc4)nc4ccccc34)n2-c2ccccc2)cc1`, for which the growth is 97.3%.

For `C=C(C)[C@@H]1CC[C@]2(C(=O)NCC#CCN3CCN(C)CC3)CC[C@]3(C)[C@H](CC[C@@H]4[C@@](C)(CCC#N)[C@H](C(=C)C)CC[C@]43C)[C@@H]12`, the growth is 18.7%.

As for `CC(C)NCC(O)COc1ccc(CC(N)=O)cc1` (stereo unspecified), the growth was 102%.

Regarding `C[C@@H]1NC(=O)[C@H](Cc2ccccc2)N(Cc2cccnc2)C1=O`, the growth is 108%.

For the compound `CC(=O)Oc1cc(C(=O)O)cc(OC(C)=O)c1OC(C)=O`, the growth is 98.6% and 108%.

In the case of `COc1cc(/C(Cl)=C/C=C/C(=O)c2c(C)[n+]([O-])c3ccc(Cl)cc3[n+]2[O-])cc(OC)c1OC`, the growth is -11.2% (active).

Turning to `CC1CCN(C(=O)CCCl)c2ccccc21` (stereo unspecified), the growth is 108%.

On to `O=C1Nc2ccccc2/C1=C/c1cn(C(=O)c2ccc(Cl)cc2)c2ccccc12`, for which the growth is 97.6%.

For `COc1ccc2c(c1)N(CCO)C1=C(C(=O)OC1)C2c1cccc(Br)c1` (stereo unspecified), the growth is 12.9%.

Turning to `Cc1ccc2c(n1)C(=O)C(Cl)=C(Nc1ccc(C#N)cc1)C2=O`, the growth was 51.4%.

As for `C/C(=N/NC(N)=O)c1ccco1`, the growth was 110%.

Consider `Cc1ccc(-c2nc(SCC(=O)c3ccc(C#N)cc3)[nH]c(=O)c2C#N)cc1`, for which the growth was 120%.

With `COc1ccc2[nH]c(-c3ccc(Cl)cc3)cc(=O)c2c1`, the growth is 99%.

As to `Cc1cc(O)c(C2=NN(c3ccc(S(N)(=O)=O)cc3)C(c3ccccc3O)C2)cc1Cl` (stereo unspecified), the growth was 17.2%.

On to `O=Cc1c(O)c2ccccc2[nH]c1=O`, for which the growth is 94.5%.

Take `CNC(=O)Nc1ccc(Nc2cc(-c3ccc(-n4cccn4)cc3)[nH]n2)c(C)c1`: the growth is 96.3%.

`COc1cc(-c2ccc3ncnc(NC(C)c4ccccc4)c3c2)cnc1OC` (stereo unspecified): the growth was -3.02% (active).

`Cc1cccc2c3c(sc12)C(c1ccc(F)cc1)C(C#N)=C(N)O3` (stereo unspecified): the growth was 24.3%.

Take `O=C(O)c1c[nH]c2ccccc2c1=O`: the growth is 114%.

For `CC(NC(N)=S)c1ccccc1` (stereo unspecified), the growth was -11.5% (active).

The values above are taken from PubChem BioAssay (NCI).
